Records with an inconclusive call do not appear. Active and inactive are the calls of the source. The calls were made as follows, unless noted: active = hit-call score of the fitted dose curve at least 0.9, where 1 is the maximum; inconclusive = response in the unintended direction; inactive = score below 0.9.
These molecules were tested against human Peroxisome Proliferator-activated Receptor delta (PPARd), PPARD (gene 5467) (UniProt Q03181) (assay: ATG_PPARd_TRANS: Attagene TRANS-FACTORIAL HepG2 Assay for human Peroxisome Proliferator-activated Receptor delta (PPARd) (AID 2283002)). Conditions: not given.
How it was run: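 Cell-based TRANS reporter: HepG2, transient MRTU transfection, 24 h exposure. Readout = reporter mRNA (RT-PCR/CE, 6-FAM). Gain-of-signal fit vs DMSO control.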

Chain of human Peroxisome Proliferator-activated Receptor delta (PPARd), PPARD (gene 5467) (Q03181 whole entry, looked up): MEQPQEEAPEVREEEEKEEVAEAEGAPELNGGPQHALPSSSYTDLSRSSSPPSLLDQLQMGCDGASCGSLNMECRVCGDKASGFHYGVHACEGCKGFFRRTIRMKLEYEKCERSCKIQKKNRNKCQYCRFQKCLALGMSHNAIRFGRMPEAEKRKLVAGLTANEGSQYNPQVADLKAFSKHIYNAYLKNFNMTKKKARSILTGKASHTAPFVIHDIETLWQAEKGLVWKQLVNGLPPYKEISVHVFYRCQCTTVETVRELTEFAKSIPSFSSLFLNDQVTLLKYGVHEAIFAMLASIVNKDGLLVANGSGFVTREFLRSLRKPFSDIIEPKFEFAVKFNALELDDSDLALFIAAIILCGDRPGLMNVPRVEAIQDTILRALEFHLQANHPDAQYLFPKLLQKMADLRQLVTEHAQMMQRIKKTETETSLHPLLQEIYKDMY

SMILES | outcome | AC50
CC[C@H]1CC[C@H](NCc2cc3c(cc2OC)[C@H]2C[C@H]2C(=O)N3C)[C@H](c2ccccc2)N1 | inactive | –
Oc1ccc2c(c1)-c1ccccc1C2 | inactive | –
Cc1c(-c2cccnc2)c2ccccc2n1CCCCC(=O)O | inactive | –
Cc1ccc(C)c(O)c1 | inactive | –
CCCCC(CC)COC(=O)CCCCCCCCC(=O)OCC(CC)CCCC (centres undefined) | inactive | –
Cc1ccc(S(=O)(=O)O)cc1C | inactive | –
Cc1ccc(N)cc1O | inactive | –
CCC(C)(C)C(=O)O[C@H]1C[C@@H](C)C=C2C=C[C@H](C)[C@H](CC[C@@H]3C[C@@H](O)CC(=O)O3)[C@H]21 | inactive | –
C[C@](N)(Cc1ccc(O)c(O)c1)C(=O)O | inactive | –
CC(C)c1cccc(C(C)C)c1N1C(=O)c2ccc(O)cc2C1=O | inactive | –
CCCCCCCCCCCCCCCO | inactive | –
Cn1cnc([N+](=O)[O-])c1Sc1ncnc2nc[nH]c12 | inactive | –
CC(O)CN(CCN(CC(C)O)CC(C)O)CC(C)O (centres undefined) | inactive | –
CNCc1ccc(NC(=O)c2c[nH]c3c2C(=O)CCC3)cc1 | inactive | –
Clc1nc(Cl)c(Cl)c(Cl)c1Cl | inactive | –
CCn1nc(Cc2ccccc2)cc1C1CCN(C[C@H]2C[C@H](N(C)[C@@H](C(=O)O)C(C)C)C[C@@H]2c2cccc(F)c2)CC1 | inactive | –
O=C1CCCCCN1 | inactive | –
COc1ccc(-n2nc(C(F)F)cc2-c2ccc(S(C)=O)cc2)cc1 (centres undefined) | inactive | –
Cc1[nH]cnc1C[C@H]1CCc2c(C)c3ccccc3n2C1=O | inactive | –
O=C(O)c1cccc(N(Cc2cccnc2)c2ccc(OC(F)F)c(OC(F)F)c2)c1 | inactive | –
Fc1ccccc1[C@@H](F)COC1CCC(Nc2ncnc3[nH]ncc23)CC1 (some centres undefined) | inactive | –
CCNc1ccccc1 | inactive | –
COc1ccc2sc(C(=O)Nc3nnn[nH]3)c(OC(C)C)c2c1 | inactive | –
CCOC(=O)COc1ccc2c(c1)CC(NCC(O)c1cccc(Cl)c1)CC2 (centres undefined) | inactive | –
COC(=O)c1ccccc1O | inactive | –
CNS(=O)(=O)c1cc(C(=O)N2CCC(CCN3C4CCC3CC(n3c(C)nc5ccccc53)C4)(c3cccc(F)c3)CC2)c(Cl)cc1F (centres undefined) | inactive | –
O=c1n(CC2CO2)c(=O)n(CC2CO2)c(=O)n1CC1CO1 (centres undefined) | inactive | –
NC(=O)NO | inactive | –
CN(C)c1ccc(Cc2ccc(N(C)C)cc2)cc1 | – | 58.5 µM (active)

The molecules below were run on Intercellular Adhesion Molecule 1 (ICAM1), ICAM1 (gene 3383) (assay: BSK_3C_ICAM1: BioMAP Diversity Plus: 3C Assay for Intercellular Adhesion Molecule 1 (ICAM1) Biomarker Activity (AID 2283003; active = hit-call score of the fitted dose curve at least 0.9, where 1 is the maximum; inactive = score below 0.9)). Conditions: primary human endothelial cells (HUVEC); actives raise or lower the signal.
How it was run: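 Chemicals are dosed onto primary human umbilical vein endothelium (3C system). After 24 h, ICAM-1 is measured by ELISA, and responses are fitted bidirectionally relative to DMSO.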

SMILES | outcome | AC50
CC[C@H]1CC[C@H](NCc2cc3c(cc2OC)[C@H]2C[C@H]2C(=O)N3C)[C@H](c2ccccc2)N1 | inactive | –
Oc1ccc2c(c1)-c1ccccc1C2 | inactive | –
Cc1c(-c2cccnc2)c2ccccc2n1CCCCC(=O)O | inactive | –
Cc1ccc(C)c(O)c1 | inactive | –
CCCCC(CC)COC(=O)CCCCCCCCC(=O)OCC(CC)CCCC (centres undefined) | inactive | –
Cc1ccc(S(=O)(=O)O)cc1C | inactive | –
Cc1ccc(N)cc1O | inactive | –
CCC(C)(C)C(=O)O[C@H]1C[C@@H](C)C=C2C=C[C@H](C)[C@H](CC[C@@H]3C[C@@H](O)CC(=O)O3)[C@H]21 | inactive | –
C[C@](N)(Cc1ccc(O)c(O)c1)C(=O)O | inactive | –
CC(C)c1cccc(C(C)C)c1N1C(=O)c2ccc(O)cc2C1=O | inactive | –
CCCCCCCCCCCCCCCO | inactive | –
Cn1cnc([N+](=O)[O-])c1Sc1ncnc2nc[nH]c12 | inactive | –
CC(O)CN(CCN(CC(C)O)CC(C)O)CC(C)O (centres undefined) | inactive | –
CNCc1ccc(NC(=O)c2c[nH]c3c2C(=O)CCC3)cc1 | inactive | –
Clc1nc(Cl)c(Cl)c(Cl)c1Cl | inactive | –
CCn1nc(Cc2ccccc2)cc1C1CCN(C[C@H]2C[C@H](N(C)[C@@H](C(=O)O)C(C)C)C[C@@H]2c2cccc(F)c2)CC1 | inactive | –
O=C1CCCCCN1 | inactive | –
COc1ccc(-n2nc(C(F)F)cc2-c2ccc(S(C)=O)cc2)cc1 (centres undefined) | inactive | –
Cc1[nH]cnc1C[C@H]1CCc2c(C)c3ccccc3n2C1=O | inactive | –
O=C(O)c1cccc(N(Cc2cccnc2)c2ccc(OC(F)F)c(OC(F)F)c2)c1 | inactive | –
Fc1ccccc1[C@@H](F)COC1CCC(Nc2ncnc3[nH]ncc23)CC1 (some centres undefined) | inactive | –
CCNc1ccccc1 | inactive | –
COc1ccc2sc(C(=O)Nc3nnn[nH]3)c(OC(C)C)c2c1 | – | 26.4 µM (active)
CCOC(=O)COc1ccc2c(c1)CC(NCC(O)c1cccc(Cl)c1)CC2 (centres undefined) | – | 28.4 µM (active)
COC(=O)c1ccccc1O | inactive | –
CNS(=O)(=O)c1cc(C(=O)N2CCC(CCN3C4CCC3CC(n3c(C)nc5ccccc53)C4)(c3cccc(F)c3)CC2)c(Cl)cc1F (centres undefined) | inactive | –
O=c1n(CC2CO2)c(=O)n(CC2CO2)c(=O)n1CC1CO1 (centres undefined) | inactive | –
NC(=O)NO | inactive | –
CN(C)c1ccc(Cc2ccc(N(C)C)cc2)cc1 | inactive | –

The molecules below were run against human Retinoic Acid Receptor beta (RARb), RARB (gene 5915) (UniProt P10826) (assay: ATG_RARb_TRANS: Attagene TRANS-FACTORIAL HepG2 Assay for human Retinoic Acid Receptor beta (AID 2283004)). Conditions: not given.
How it was run: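 HepG2, transient MRTU transfection, NR–Gal4 chimera, 24 h treatment; RT-PCR plus CE fluorescence detection of reporter mRNA; gain of signal vs DMSO.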

Chain of human Retinoic Acid Receptor beta (RARb), RARB (gene 5915) (P10826 whole entry, looked up, the tested form may be a part): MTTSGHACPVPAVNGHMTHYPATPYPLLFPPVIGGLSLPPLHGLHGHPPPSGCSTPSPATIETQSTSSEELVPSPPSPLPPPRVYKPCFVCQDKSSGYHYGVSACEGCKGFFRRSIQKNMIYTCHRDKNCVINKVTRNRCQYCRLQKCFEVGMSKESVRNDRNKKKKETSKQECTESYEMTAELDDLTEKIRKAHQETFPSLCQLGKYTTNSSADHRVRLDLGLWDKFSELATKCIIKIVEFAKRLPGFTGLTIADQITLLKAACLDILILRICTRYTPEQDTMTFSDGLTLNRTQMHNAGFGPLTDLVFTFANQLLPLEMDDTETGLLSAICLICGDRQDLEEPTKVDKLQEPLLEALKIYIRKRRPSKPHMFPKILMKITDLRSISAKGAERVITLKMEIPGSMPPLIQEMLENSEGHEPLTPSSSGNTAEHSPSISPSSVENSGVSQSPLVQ

SMILES | outcome
CC[C@H]1CC[C@H](NCc2cc3c(cc2OC)[C@H]2C[C@H]2C(=O)N3C)[C@H](c2ccccc2)N1 | inactive
Cc1c(-c2cccnc2)c2ccccc2n1CCCCC(=O)O | inactive
Cc1ccc(C)c(O)c1 | inactive
Cc1ccc(S(=O)(=O)O)cc1C | inactive
Cc1ccc(N)cc1O | inactive
C[C@](N)(Cc1ccc(O)c(O)c1)C(=O)O | inactive
Cn1cnc([N+](=O)[O-])c1Sc1ncnc2nc[nH]c12 | inactive
CC(O)CN(CCN(CC(C)O)CC(C)O)CC(C)O (centres undefined) | inactive
Clc1nc(Cl)c(Cl)c(Cl)c1Cl | inactive
O=C1CCCCCN1 | inactive
O=C(O)c1cccc(N(Cc2cccnc2)c2ccc(OC(F)F)c(OC(F)F)c2)c1 | inactive
CCNc1ccccc1 | inactive
CCOC(=O)COc1ccc2c(c1)CC(NCC(O)c1cccc(Cl)c1)CC2 (centres undefined) | inactive
COC(=O)c1ccccc1O | inactive
CNS(=O)(=O)c1cc(C(=O)N2CCC(CCN3C4CCC3CC(n3c(C)nc5ccccc53)C4)(c3cccc(F)c3)CC2)c(Cl)cc1F (centres undefined) | inactive
CN(C)c1ccc(Cc2ccc(N(C)C)cc2)cc1 | inactive

— PubChem BioAssay (EPA / NIEHS)
